# Experimental data published in PMC4336329 (PLoS ONE, 2015).
# Screen size: about 310,000 compounds; about 14,000 (4.5%) showed an effect of 50% or more. The effect is printed as a negative number. The full list was thinned out, with strong results kept by preference.
# Target: human ether-à-go-go-related gene (hERG) potassium channel (human, UniProt Q12809)
# Assay: primary screen, population patch clamp on CHO cells stably expressing hERG; higher = less effect of the substance
# 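Further: peak tail current of the secondary pulse compared with the same well before compound.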
# Sequence of human ether-à-go-go-related gene (hERG) potassium channel (Q12809 whole entry, looked up): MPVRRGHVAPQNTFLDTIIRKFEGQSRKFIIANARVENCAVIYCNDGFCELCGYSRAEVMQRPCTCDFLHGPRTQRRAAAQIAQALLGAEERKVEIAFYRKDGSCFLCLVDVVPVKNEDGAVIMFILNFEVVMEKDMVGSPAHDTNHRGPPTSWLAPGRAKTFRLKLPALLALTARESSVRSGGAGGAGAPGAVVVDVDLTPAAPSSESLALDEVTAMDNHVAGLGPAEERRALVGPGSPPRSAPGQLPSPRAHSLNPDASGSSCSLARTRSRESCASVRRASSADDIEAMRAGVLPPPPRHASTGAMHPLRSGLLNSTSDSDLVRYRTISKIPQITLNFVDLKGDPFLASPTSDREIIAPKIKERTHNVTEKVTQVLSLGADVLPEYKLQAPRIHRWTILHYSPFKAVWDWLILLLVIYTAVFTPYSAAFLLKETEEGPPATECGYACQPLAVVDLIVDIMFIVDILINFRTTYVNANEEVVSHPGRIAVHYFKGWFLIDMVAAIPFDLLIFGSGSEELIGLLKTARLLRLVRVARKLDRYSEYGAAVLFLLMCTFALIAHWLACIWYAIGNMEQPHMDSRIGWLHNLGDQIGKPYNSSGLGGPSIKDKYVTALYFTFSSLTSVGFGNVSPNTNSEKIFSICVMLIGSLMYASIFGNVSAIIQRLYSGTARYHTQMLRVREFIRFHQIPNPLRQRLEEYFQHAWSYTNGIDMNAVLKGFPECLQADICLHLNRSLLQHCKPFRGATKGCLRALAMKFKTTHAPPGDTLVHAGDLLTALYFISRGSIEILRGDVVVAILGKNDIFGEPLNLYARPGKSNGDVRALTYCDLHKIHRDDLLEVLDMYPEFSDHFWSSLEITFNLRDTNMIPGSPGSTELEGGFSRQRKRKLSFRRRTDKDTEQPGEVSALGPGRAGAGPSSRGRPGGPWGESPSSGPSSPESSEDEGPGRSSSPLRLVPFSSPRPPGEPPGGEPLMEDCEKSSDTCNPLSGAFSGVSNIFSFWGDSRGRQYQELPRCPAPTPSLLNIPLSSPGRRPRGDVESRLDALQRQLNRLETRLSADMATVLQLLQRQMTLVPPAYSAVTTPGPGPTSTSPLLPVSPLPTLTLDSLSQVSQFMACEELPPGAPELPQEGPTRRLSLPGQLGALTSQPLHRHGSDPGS
row,SMILES,"hERG current change (%, negative = inhibition) at 10uM"
1,CC1CCCCC1NC(=O)COC(=O)CCC(=O)c1cccs1 (stereo not shown),17.3%
2,O=C(c1cccnc1)N1CCN(c2c(Cl)cccc2[N+](=O)[O-])CC1,-46%
3,CCOC(=O)N1CCN(S(=O)(=O)c2ccc(C)c(C(=O)NC3CCCCC3)c2)CC1,1.42%
4,O=C(c1ccc(-c2cccc(C(F)(F)F)c2)o1)N1CCCCCCC1,-3.68%
5,CC(=O)N(CCCCN1C(=O)c2ccccc2C1=O)c1ccc(C)cc1,-34.5%
6,CCCCCn1c(SCC#N)nc2cc(C(=O)NCC3CCCO3)ccc2c1=O (stereo not shown),-52.7%
7,CCCOC(=O)c1ccc(NC(=O)COC)cc1,1.07%
8,O=S(=O)(c1ccc(Br)s1)N1CCN(c2ccnc3cc(Cl)ccc23)CC1,-14.8%
9,O=C(CCCN1C(=O)/C(=C/c2ccccc2Cl)SC1=S)NNC(=O)c1ccccc1Cl,29.8%
10,CCc1nc(NCCN2CCOCC2)c(C#N)c2c1CCCC2,-37.2%
11,Cc1ccc2nc(-c3ccccc3)nc(SC(C)C(=O)NCc3cccs3)c2c1 (stereo not shown),11.7%
12,O=C(CSc1nc(-c2ccccc2)cc(=O)[nH]1)N1CCOCC1,5.84%
13,CCN1CCN(c2ccc(S(=O)(=O)N3CCOCC3)cc2NC(=O)c2ccc(Cl)cc2Cl)CC1,-38.4%
14,COc1ccc(NC(=S)NC(C)C(c2ccccc2)N2CCOCC2)cc1 (stereo not shown),7.52%
15,COc1ccccc1-c1cc2nc(C)c(CCC(=O)NCc3ccc(F)cc3)c(C)n2n1,-49.7%
16,Cc1c(NC(=O)c2ccco2)cccc1-c1nc2cccnc2s1,-45.8%
17,CCOC(=O)C1CCN(Cc2ccc(F)cc2F)CC1,6.65%
18,Cc1nn(C)c(Oc2cccc(Cl)c2)c1C#N,8.31%
19,CC(C)CN1C(=O)C(=O)N(CC(=O)c2ccc[nH]2)C1=O,1.48%
20,OC(c1ccccc1)(c1ccccc1)C1CCN(C(=S)NCCc2ccccc2)CC1,16.3%
21,O=C(CCNC(=O)c1ccc(Cl)cc1)NCC(c1ccco1)N1CCCCC1 (stereo not shown),-31%
22,CN(CCOc1ccc(Cl)cc1)C(=O)C1CCN(C(=O)c2ccc(F)cc2)CC1,-69.9%

row,SMILES,"hERG current change (%, negative = inhibition) at 10uM"
1,COc1cc(C(=O)Nc2ccc3nc(N4CCN(C)CC4)cc(C)c3c2)cc(OC)c1OC,-38.7%
2,CCOC(=O)C1(CC2CCCCO2)CCN(Cc2cc(F)ccc2-n2cccn2)CC1 (stereo not shown),-57.1%
3,COc1ccc(-c2nc(N)n(S(=O)(=O)c3ccc(C)cc3)n2)cc1,39%
4,COc1ccc(OCCCC(=O)Nc2ccc(N3CCCCC3)cc2)cc1.Cl,-1.87%
5,Cc1cccc(Nc2nc(N)nc(CN3CCC(C(N)=O)CC3)n2)c1C,17.5%
6,CC1CC(C)CN(c2ncnc3c2cnn3C)C1 (stereo not shown),-69.8%
7,COc1cccc(NC(=O)CN(C)C(=O)c2cc(S(=O)(=O)NCc3ccccc3)ccc2C)c1,-71.1%
8,CCOC(=O)c1oc2ccccc2c1CN1CCCCC1.Cl,-55%
9,Cc1ccc(S(=O)(=O)NCC2CCC(C(=O)NCCCN3CCOCC3)CC2)cc1 (stereo not shown),10.8%
10,CCOC(=O)C1CCCN(Cc2nc(N)nc(Nc3ccc(Cl)cc3)n2)C1 (stereo not shown),-79%
11,COc1cc(C(=O)N2CCN(CC(O)COc3ccccc3)CC2)cc(OC)c1OC (stereo not shown),4.32%
12,CCOC(=O)c1[nH]c2ccccc2c1NC(C)=O,-3.18%
13,c1coc(-c2nnc(SCc3cn4ccccc4n3)o2)c1,-29.7%
14,O=C(CCCSc1nc2ccccc2[nH]1)Nc1ccccc1,7.05%
15,O=C(CSc1nnc2ccc(-c3cccnc3)nn12)Nc1ccccc1,-50.6%
16,CCOC(=O)N1CCN(C(=O)CSc2nnc(COc3ccccc3)o2)CC1,-11%
17,CCOC(=O)C1=C(CC)OC(N)=C(C#N)C1c1ccsc1 (stereo not shown),1.69%
18,O=S(=O)(c1ccc(S(=O)(=O)n2cnc3ccccc32)cc1)N1CCCCCC1,3.15%
19,Cn1c(N2CCN(c3ccccn3)CC2)nc2c1c(=O)n(Cc1ccc(Cl)cc1)c(=O)n2C,-18%
20,Cc1ncc(CN2CCCC(CCC(=O)NCc3ccccc3F)C2)s1 (stereo not shown),17.8%
21,Cc1c(CN2CCCC(C(=O)c3cccc(OC(C)C)c3)C2)c(=O)n(-c2ccccc2)n1C (stereo not shown),-57.2%
